This is a sample that favours compounds with a hit; in the whole collection about 13% have one here.
PK Bst = pyruvate kinase (B. stearothermophilus) modulation; purified pyruvate kinase, luminescence ATP production; ribose 5-phosphate activator present at AC10; Potency, µM; actives 1.2% (n = 51,000); AID 361; in the data active means potency below about 11 µM; inconclusive means mostly about 12 µM to 25 µM;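 the screen sought inhibitors and activators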;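 further: potency means the concentration at half of the fitted maximal effect; scaled between full activation by ribose 5 phosphate and full inhibition by luteolin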
HADH2 inhib = blocks human hydroxyacyl-CoA dehydrogenase type II. Q99714. recombinant HADH2, NADH fluorescence, beta-hydroxybutyryl-CoA. Potency, µM (doses to about 57.1 µM), for inactives: at the top dose activity change, negative = inhibition, usual class: inhibitors. actives 3.4% (n = 73,000). AID 886; further: potency means the concentration at half of the fitted maximal effect; on the % scale 0 is the no-effect control and ±100 the full control effect; nearly all actives have a fitted effect of over 60% in size
Target sequence (Q99714 whole entry, looked up, one chain of several): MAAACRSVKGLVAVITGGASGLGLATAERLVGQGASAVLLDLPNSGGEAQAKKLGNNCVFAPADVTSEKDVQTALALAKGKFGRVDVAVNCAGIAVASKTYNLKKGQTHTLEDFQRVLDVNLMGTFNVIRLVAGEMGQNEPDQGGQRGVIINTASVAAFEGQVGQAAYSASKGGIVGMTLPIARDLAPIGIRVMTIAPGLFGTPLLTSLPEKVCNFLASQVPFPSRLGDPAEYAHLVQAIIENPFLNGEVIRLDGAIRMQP
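Buffer 100 mM Tris-HCl pH 9.0/0.01% Tween-20; HADH2 20 nM; NAD+ 1 mM; beta-hydroxybutyryl-CoA 90 uM (all final). 15 min cpd preincubation, RT.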
A350 fluor = compounds fluorescent in Alexa 350 spectral region. AID 590. actives 11% (n = 59,000). max dye-equivalent concentration, M. Compound autofluorescence, 340/450 nm, Alexa 350 dye-equivalents; active compounds read high; in the data active means max dye-equivalent concentration above about 10 nM; inconclusive means mostly about 1.1 nM to 9.6 nM
AID923 = qHTS Assay for Allosteric/Competitive Inhibitors of Caspase-1: Spectroscopic Profiling in AFC Spectral Region; compound fluorescence, AFC spectral region (405/520 nm); Potency, µM (series often up to 57.5 µM), for the others: at the highest dose fluorescence increase, usual class: activators; actives 1.1% (n = 75,000); AID 923, 2007; further: potency means the concentration at half of the fitted maximal effect; 0% is about no effect
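Titrations up to 57 uM read every 20 sec for 3 min (405/520 nm) with 50 nM caspase 1 and 5 uM Ac-WEHD-AFC, pH 7.5 HEPES buffer. Fluorescence-vs-time intercept gave baseline, scaled against on-plate AFC standard.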
4MU fluor = compound fluoresces in the 4-MU spectral region; max dye-equivalent concentration, M; compound autofluorescence, 340/450 nm, 4-MU equivalents; active compounds read high; actives 11% (n = 59,000); AID 589; in the data active means max dye-equivalent concentration above about 10 nM; inconclusive means mostly about 1.1 nM to 9.6 nM
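Intrinsic fluorescence at 340/450 nm (ex/em) was read after 15 min at room temperature in pH 8.0, 100 mM Tris. Each compound concentration expressed as 4-MU-equivalent concentration from a six-point 4-MU standard series on each plate.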
HSD17B inhib = blocks hydroxysteroid 17-beta dehydrogenase activity; actives 7.6% (n = 75,000); Potency, µM (titrated, usually from 57.1 µM), for the others: top-dose activity change, negative = inhibition, hits mostly inhibitors; recombinant HSD17B10, NADH fluorescence kinetic; Q99714; AID 893;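 further: the protocol describes HADH2 (HSD17B10) and not the HSD17B4 of the title; potency means the concentration at half of the fitted maximal effect; on the % scale 0 is the no-effect control and ±100 the full control effect; nearly all actives have a fitted effect of over 70% in size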
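Enzyme plus compound, 15 min room temperature; substrate mix added (NAD+ 1 mM, beta-hydroxybutyryl-CoA 90 uM final); plates read kinetically for NADH fluorescence. HADH2 was His-tagged, E. coli-derived, 20 nM.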
Starred values were filed as active, the others as inactive; [ ] = remark or other dose. Unless noted, the call rests on the fitted dose curve; in most records, active means well fitted curve in the direction sought with a large enough effect; inconclusive means small, poorly fitted or top-dose-only effect, or another doubt; inactive means no such curve, though single readings can be large; an effect the other way counts as inactive or inconclusive.

`CCOC(=O)c1cnc(-n2nc(C)cc2C)nc1Nc1ccc(N(C)C)cc1` gave PK Bst >57, HADH2 inhib 3.4%, A350 fluor inactive, AID923 1.7%, 4MU fluor inactive and HSD17B inhib -8.4%.
For O=C1C=CC2(OCCCO2)C(Br)=C1 the results were HADH2 inhib -1.4%[11.4 µM], AID923 1.4%[11.5 µM] and HSD17B inhib 8.1%[11.4 µM].
Cc1ccc(S(=O)(=O)N[C@H](C(=O)N2CCC(C(=O)N3CCC[C@H]3C(=O)O)CC2)C(C)C)cc1 was read as PK Bst >57, HADH2 inhib 3.6%, A350 fluor inconclusive, AID923 0.5%, 4MU fluor inactive and HSD17B inhib 5.6%.
Screening O=C(Nc1cccc(F)c1)N1CCCC2(CCN(C(=O)c3cc(C(F)(F)F)cc(C(F)(F)F)c3)CC2)C1 returned HADH2 inhib 2.8%, A350 fluor inactive, AID923 3.2%, 4MU fluor inactive and HSD17B inhib -3.6%.
`COc1ccc(C(=O)N2CCC3(CCCN(c4ccccn4)C3)CC2)cc1` gave HADH2 inhib inconclusive, A350 fluor inactive, AID923 2.7%, 4MU fluor inactive and HSD17B inhib inconclusive.
For COCCNC(=O)C(c1ccc(C)o1)N(C(=O)c1snc(C(N)=O)c1N)c1ccc(C)cc1 (centres undefined) the results were PK Bst >57, HADH2 inhib -9.8%, A350 fluor 7.3e-08M*, AID923 4.1%, 4MU fluor 8.62e-08M* and HSD17B inhib 31.6µM*.
For Cn1c(=O)c(-c2cccc(Cl)c2)nc2cncnc21 the results were HADH2 inhib -11.3%, A350 fluor inconclusive, AID923 8.7%, 4MU fluor inactive and HSD17B inhib inconclusive.
For CC(=O)n1nc(-c2ccccc2)nc1NCc1ccc(F)cc1 the results were PK Bst >57, HADH2 inhib 21.8%, A350 fluor inactive, AID923 0.1%, 4MU fluor inactive and HSD17B inhib 131.7%.
COc1ccc(C(=O)N2CCC3(CCN(C)CC3)CC2)cc1 was read as HADH2 inhib -9.6%, A350 fluor 2.51e-08M*, AID923 -0.1%, 4MU fluor 2.25e-08M* and HSD17B inhib 3.9%.
Screening COCCn1c(=O)[nH]c2cc(C(=O)N3CCN(c4ccccc4OC)CC3)ccc2c1=O returned PK Bst >57, HADH2 inhib 0.2%, A350 fluor inactive, AID923 0.7%, 4MU fluor inactive and HSD17B inhib -10.6%.
`CCc1nc2ccccc2c(=O)n1CCCCn1c(CC)nc2ccccc2c1=O` gave PK Bst >57, HADH2 inhib 7.1%, A350 fluor 1.08e-08M*, AID923 0.5%, 4MU fluor 1.11e-08M* and HSD17B inhib -2.4%.
For CC[N+](CC)(CC)CCOc1ccc(/C=C\c2ccccc2)cc1 the results were HADH2 inhib 2.2%, AID923 -1.7% and HSD17B inhib 31.6µM*.
`CCCCCCc1c(O)c2ccccc2[nH]c1=O` gave PK Bst >57, HADH2 inhib inconclusive, A350 fluor inactive, AID923 -0.5%, 4MU fluor inactive and HSD17B inhib 31.6µM*.
`CCCCNc1nc(C)nc2c1nc(-c1ccccc1)n2CCN1CCCCC1` gave HADH2 inhib inconclusive, AID923 -1.0% and HSD17B inhib 31.6µM*.
COc1ccc(C(=O)N2CCC3(CCCN(C)C3)CC2)cc1 was read as HADH2 inhib -2.2%, A350 fluor inactive, AID923 2.4%, 4MU fluor inactive and HSD17B inhib 0.8%.
Screening COc1ccc(-c2ccc(N)[n+](CCCC(=O)O)n2)cc1 returned HADH2 inhib inconclusive, A350 fluor inconclusive, AID923 -1.3%[25.7 µM], 4MU fluor inactive and HSD17B inhib -0.8%[25.6 µM].
Cc1cc2nc3[nH]c4c(Cl)cc(Cl)cc4c3nc2cc1C was read as HADH2 inhib 4.1%[11.4 µM], A350 fluor 1.89e-08M*, AID923 -3.6%[11.5 µM], 4MU fluor 1.61e-08M* and HSD17B inhib -3.3%[11.4 µM].
`O=C(O)c1cc2c(cc1S(=O)(=O)O)[C@H]1[C@@H]([C@H]3[C@H]2[C@@]2(Cl)C(Cl)=C(Cl)[C@]3(Cl)C2(Cl)Cl)[C@]2(Cl)C(Cl)=C(Cl)[C@@]1(Cl)C2(Cl)Cl` gave HADH2 inhib 4.1%[11.4 µM], A350 fluor inactive, AID923 -2.5%[11.5 µM], 4MU fluor inactive and HSD17B inhib 0.316µM*.

Screens as filed in PubChem.
